Among all 39,000 compounds or so, about 500 (1.3%) were called active. What follows is part of a selection rich in actives, with near analogues and random picks from the rest.

The assay deals with S. aureus RN4220. The experiment in a line: growth inhibition call (relative growth <= 0.2). Conditions: 50 µM.
For the compound `CCN(CC)c1ccc(N2CC=C[C@@]34O[C@@H]5C=CCCOC(=O)[C@@H]5[C@H]3C(=O)N([C@@H](C)CO)[C@@H]4C2=O)cc1`, the growth inhibition call is “inactive”.

`O=C1CCCNc2ccc(Cl)cc21`: the growth inhibition call was “inactive”. Take `CNC(=O)Cn1c(=O)c2c(OC)c(C)cnc2n(C)c1=O`: the growth inhibition call was “inactive”. For the compound `COc1ccc(S(=O)(=O)Nc2ccc3c(c2)C(=O)N([C@@H](C)CO)C[C@H](C)[C@H](CN(C)C(=O)Nc2ccccc2)OCCCC[C@H](C)O3)cc1`, the growth inhibition call was “inactive”.

On to `C[C@@H]1CN([C@H](C)CO)C(=O)Cc2cc(NC(=O)CCCCCC(=O)Nc3ccccc3N)ccc2O[C@@H]1CN(C)C(=O)Nc1ccc(C(F)(F)F)cc1`, for which the growth inhibition call is “inactive”. In the case of `CCCCCC(=O)Cc1cc(O)cc(O)c1C(=O)Oc1cc(CC(=O)CCCCC)c(C(=O)O)c(OC)c1` it was “active”. `C[C@@H]1CN([C@@H](C)CO)S(=O)(=O)c2ccc(C#Cc3ccccc3)cc2O[C@@H]1CN(C)C(=O)CN(C)C`: the growth inhibition call is “active”.

In the case of `C[C@@H]1CN([C@@H](C)CO)C(=O)c2cccc(NC(=O)C3CCOCC3)c2O[C@@H]1CN(C)Cc1ccncc1`, the growth inhibition call was “inactive”. The same measure for `C[C@@H]1CCCCO[C@@H](CN(C)C(=O)Nc2ccc(C(F)(F)F)cc2)[C@H](C)CN([C@H](C)CO)C(=O)c2cc(N(C)C)ccc2O1`: “inactive”; for `CCn1cc(C(=O)O)c(=O)c2cc(F)c(N3CCN(C)CC3)cc21.CS(=O)(=O)O`: “active”. As to `Cc1onc(-c2ccccc2)c1CN`, the growth inhibition call was “inactive”. In the case of `COCC(=O)N(C)C[C@H]1Oc2cc(C#Cc3cccnc3)ccc2S(=O)(=O)N([C@@H](C)CO)C[C@@H]1C`, the growth inhibition call was “inactive”. In the case of `C[C@H]1CN([C@@H](C)CO)C(=O)Cc2cc(NC(=O)Nc3cccc4ccccc34)ccc2O[C@H]1CN(C)Cc1ccc(Oc2ccccc2)cc1` it was “inactive”; in that of `CN(C)c1ncnc2c1ncn2[C@H]1O[C@@H](CO)[C@@H](N)[C@@H]1O`, “inactive”. In the case of `Nc1nnnn1-c1ccccc1` it was “active”; in that of `C[C@H]1CN([C@@H](C)CO)C(=O)c2cc(C#CCN(C)C)cnc2O[C@@H]1CN(C)C(=O)Nc1cccc(F)c1`, “inactive”; in that of `COC(=O)[C@@]12O[C@@H]1[C@H](O[C@@H]1O[C@H](CO)[C@@H](O)[C@H](O)[C@H]1O)C[C@H]1[C@]3(C)C[C@@H](c4ccoc4)OC(=O)[C@H]3CC[C@]12C`, “inactive”.

Turning to `C[C@@H]1CCCCO[C@@H](CN(C)C(=O)Nc2ccc(C(F)(F)F)cc2)[C@H](C)CN([C@H](C)CO)C(=O)c2cc(NS(=O)(=O)c3cn(C)cn3)ccc2O1`, the growth inhibition call was “inactive”. In the case of `Cc1ccc(CN)cc1Cl` it was “inactive”. In the case of `C[C@@H]1CN([C@@H](C)CO)S(=O)(=O)c2ccc(-c3cccc(C#N)c3)cc2O[C@H]1CN(C)C(=O)c1cccnc1` it was “inactive”; in that of `Cc1noc(C)c1S(=O)(=O)Nc1ccc2c(c1)CC(=O)N([C@@H](C)CO)C[C@H](C)[C@@H](CN(C)Cc1ccncc1)O2`, “inactive”; in that of `CCN(CC)C(=S)SSC(=S)N(CC)CC`, “active”. In the case of `CC1CCc2c(N3CCC(O)CC3)c(F)cc3c(=O)c(C(=O)O)cn1c23` (configuration not stated) it was “inactive”; in that of `Cc1noc(C)c1NC(=O)Nc1ccc2c(c1)C(=O)N([C@@H](C)CO)C[C@@H](C)[C@@H](CN(C)C(=O)Nc1ccc(C(F)(F)F)cc1)O2`, “active”; in that of `Oc1c(Cl)cc(Cl)cc1Sc1cc(Cl)cc(Cl)c1O`, “inactive”.
